This is a sample that favours compounds with a hit; in the whole collection about 1% have one here.
RGS4 inhibitor = blocks human RGS4-accelerated GTP hydrolysis. P49798. Transcreener GDP fluorescence polarization, RGS4-accelerated GTP hydrolysis. Potency, µM (series often up to 114 µM), usual class: inhibitors. hit rate 0.039% among 390,000. AID 504845; note: nearly all actives have a fitted effect of over 75% in size
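MLSMR compounds (23 nl, pin-transferred) preincubated 10 min at room temperature with a 500nM (2x) first reagent, then RGS4 at 900nM (2x) plus Transcreener GDP mix added; fluorescence polarization (620/688 nm) read before and after 90 min at 30 °C.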
TrxR1 substrate = rat thioredoxin reductase 1 substrate activity. O89049. purified TrxR1 substrate turnover, NADPH consumption readout. AID 588456. hit rate 0.01% among 390,000. Potency, µM (top dose mostly 114 µM); note: nearly all actives have a fitted effect of over 50% in size
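Rat TrxR1, dispensed at 90 nM, was prereduced with 400 uM NADPH (final) for 5 min at ~22 deg C, then incubated with compound 15 min before 400 uM selenite. A first-read NADPH fluorescence drop versus no-compound background flagged substrates.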
USP2a inh = USP2a (human) protease inhibition | O75604 | USP2 core, Ub-CHOP2 coupled fluorogenic reporter, 485/531 | Potency, µM (series often up to 38.3 µM), hits mostly inhibitors | hit rate 0.01% among 330,000 | AID 463254
Target sequence (O75604 whole entry, looked up): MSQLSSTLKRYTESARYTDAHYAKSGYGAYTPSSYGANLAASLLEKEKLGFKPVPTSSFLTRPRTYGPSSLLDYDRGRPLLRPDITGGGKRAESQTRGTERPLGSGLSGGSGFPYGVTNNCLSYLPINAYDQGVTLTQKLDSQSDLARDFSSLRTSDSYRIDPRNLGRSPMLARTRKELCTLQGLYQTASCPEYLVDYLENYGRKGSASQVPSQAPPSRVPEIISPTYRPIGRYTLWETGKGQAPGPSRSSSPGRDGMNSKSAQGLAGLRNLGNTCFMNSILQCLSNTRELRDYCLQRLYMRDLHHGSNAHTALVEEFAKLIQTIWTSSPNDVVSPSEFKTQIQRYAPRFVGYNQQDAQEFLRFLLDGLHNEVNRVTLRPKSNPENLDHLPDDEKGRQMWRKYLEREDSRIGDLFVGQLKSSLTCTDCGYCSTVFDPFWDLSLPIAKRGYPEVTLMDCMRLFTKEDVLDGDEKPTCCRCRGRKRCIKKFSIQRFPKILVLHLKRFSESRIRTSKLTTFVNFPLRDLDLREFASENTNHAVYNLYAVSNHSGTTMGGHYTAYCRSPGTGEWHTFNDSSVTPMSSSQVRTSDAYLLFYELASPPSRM
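Cell-free coupled assay: 10nM USP2 core preincubated 30min RT with compound in Tris-HCl pH 8.0/CaCl2/CHAPS buffer, then 25nM Ub-CHOP2 and 25nM reporter substrate; fluorescence (Ex 485/Em 531) read after 60min RT, normalized to NEM inhibition, concentration-response curves fitted.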
GALK inh = blocks human galactokinase activity; Potency, µM (series often up to 57.5 µM), hits mostly inhibitors; P51570; hit rate 0.007% among 270,000; Purified GALK, Kinase-Glo residual ATP luminescence; AID 1868
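Quantitative HTS: GALK 5 nM, ATP 35 uM, galactose 100 uM, 1 h room temperature, then luciferase-based ATP detection.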
Eya2 inh = Eya2 (human) phosphatase inhibition; hit rate 0.006% among 330,000; Potency, µM (doses to about 76.9 µM), hits mostly inhibitors; recombinant Eya2, OMFP fluorescence dephosphorylation (OMFP is methylfluorescein phosphate); O00167
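Eya2 protein (added as 0.2 uM solution) was preincubated with compound for 10 min at ambient temperature in 50 mM HEPES pH 7.5, 50 mM NaCl, 5 uM MgCl2, 0.05% BSA, 1 mM DTT. OMFP (added at 50 uM) then reacted 10 min; fluorescence read at 485/525 nm.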
TrxR1 inh = blocks rat thioredoxin reductase 1. Potency, µM (doses to about 114 µM), most hits filed as inhibitors. O89049. hit rate 1% among 390,000. recombinant rTrxR1, NADPH fluorescence consumption, selenite substrate; note: nearly all actives have a fitted effect of over 65% in size
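Rat TrxR1 (90 nM in the dispensed reagent) was pre-reduced with 400 uM NADPH for 5 min at room temperature, then incubated with compound for 15 min. After 400 uM selenite was added, NADPH fluorescence (Ex 340/Em 450 nm) was followed for 8 min.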
A number is an active result; - = inactive; ? = inconclusive; . = not tested or not shown; [ ] = dose if it differs, or a comment. Calls come from the whole dose curve; as a rule, active = well fitted curve in the direction sought with a large enough effect; inconclusive = small, poorly fitted or top-dose-only effect, or another doubt; inactive = no such curve, though single readings can be large; an effect the other way counts as inactive or inconclusive.

SMILES | RGS4 inhibitor | TrxR1 substrate | USP2a inh | GALK inh | Eya2 inh | TrxR1 inh
CC(C)(C)c1ccc(C(=O)C[n+]2cc(Br)cc(Br)c2)cc1 | . | - | . | . | . | -
O=C(NC1CCC(O)CC1)c1ccc(-c2ccc([N+](=O)[O-])cc2)o1 (stereo not drawn) | - | - | - | - | - | 3.16µM
CCCOC(=O)N1CCN(/[N+]([O-])=N/Oc2ccc([N+](=O)[O-])cc2[N+](=O)[O-])CC1 | - | - | . | . | . | 11.2µM
Cc1ccc(SCC(=O)Nc2ccc(C(=O)Nc3ccc(O)cc3)cc2)cc1 | - | - | 11µM | - | - | -
CCCCNC(=O)[C@@H]1CC=C[C@@H]2CCN(Cc3ccc(OC)c(OC)c3)C(=O)[C@@H]21 | . | - | . | . | . | -
CNc1ccc(Br)cc(C(=O)/C=C/c2ccc(Cl)cc2Cl)c1=O | ? | - | - | - | - | -
CC(C)N(CC(=O)Nc1ccc(Cl)cc1C(F)(F)F)C(=O)CCl | - | - | - | - | - | 16µM
CC(=O)N=c1nc(-c2ccccc2)n(-c2ccccc2)s1 | - | - | . | . | . | -
CC(C)(C)CC(C)(C)N=C1Nc2ccc(Cl)cc2N[C@]12C[C@H]1CCCC(=O)N3CC[C@@H](C2)[C@@H]13 | . | - | . | . | . | -
CCc1ccccc1NC(=O)Nc1ccc2c(c1)N(CC)C(=O)c1ccccc1S2 | - | - | . | . | . | -
NS(=O)(=O)c1ccc(NC(=S)NC2CCCCCC2)cc1 | - | - | - | - | - | 15.8µM
C/C(=N\O)C(=O)C(CN1CCCCC1)CN1CCCCC1 | - | - | - | - | - | 0.45µM
Cc1cc(C(=O)OCC(=O)c2cccc([N+](=O)[O-])c2)c2cccc(C)c2n1 | - | - | 11µM | - | ? | -
CC(Sc1ccsc1[N+](=O)[O-])C(=O)NCc1ccco1 (stereo not drawn) | - | - | - | - | - | 20µM
CCOc1ccccc1C(=O)NC1CC2CCCC(C1)N2C1CC1 (stereo not drawn) | - | - | 10µM | - | - | -
COc1ccc(CCn2c(=S)[nH]c(=O)c3[nH]cnc32)cc1OC | - | - | . | . | . | -
CCOc1cc(C2Nc3cccc4cccc(c34)N2)ccc1O | ? | - | - | - | - | 25µM
O=Nc1ccc(/C=C/c2ccnc3ccccc23)cc1 | . | - | . | . | . | -
COc1ccc(C2C(C(C)=O)=C(O)C(=O)N2c2ccc(O)cc2)cc1 (stereo not drawn) | - | - | - | - | - | -
CS(=O)(=O)Nc1ccc(-c2nc3ccccc3s2)cc1 | - | - | . | . | . | 79µM
O=C(N/N=C/C=C/c1ccco1)c1ccccc1Cl | ? | - | - | - | - | 56.2µM
CC1=CC(=NOC(=O)c2cccc([N+](=O)[O-])c2)C=C(C)C1=O | - | - | - | - | - | 10µM
COc1cc2oc(=O)c(CC(=O)NCCc3ccccc3F)c(C)c2cc1OC | - | - | . | . | . | ?
Cc1cc2nc(-c3ccccn3)c(-c3ccccn3)nc2cc1C | . | . | - | - | - | .
C(=C\c1ccnc2ccccc12)/c1ccc(N2CCNCC2)cc1 | . | - | . | . | . | ?
SMILES | RGS4 inhibitor | TrxR1 substrate | USP2a inh | GALK inh | Eya2 inh | TrxR1 inh
CCCCn1nc(C(=O)Oc2ccc3c(C)cc(=O)oc3c2)c2ccccc2c1=O | - | - | - | - | - | 79.4µM
Cc1ccc(NCC(=O)c2ccc([N+](=O)[O-])cc2)cc1 | ? | - | - | - | - | -
O=C(Cc1ccc(Oc2ccccc2)cc1)NO | . | - | . | . | . | -
OC1=C(O)c2nc3ccccc3nc21 | - | - | - | - | - | 1.3µM
Cc1ccc(S(=O)(=O)c2ncccc2[N+](=O)[O-])cc1 | - | - | - | - | ? | 2µM
O=C(N/N=C/C=C/c1ccco1)c1ccncc1 | ? | - | - | - | - | 39.8µM
O=C(COC(=O)c1ccc(-c2ccc([N+](=O)[O-])cc2)o1)NC(=O)NC1CCCCC1 | - | - | - | - | - | -
O=C(C1=C[C@@H]2[C@H]3C(=O)N(c4cccc(Cl)c4)C(=O)[C@H]3[C@@H](C(=O)c3ccc(Cl)cc3)N2C=C1)c1ccccc1 | ? | - | - | - | - | 50µM
Nc1c(N=O)c(=O)[nH]c(=O)n1-c1ccccc1 | - | - | . | . | . | -
Cc1cc(NC(=O)CCOc2ccc(F)cc2)no1 | ? | - | - | - | - | 14µM
CC(C)CC(=O)N1C/C=C\C[C@@H](c2ccc(Cl)cc2)N(Cc2ccc(Cl)cc2)C(=O)[C@@H]1Cc1ccccc1 | . | - | . | . | . | -
COc1ccc2[nH]c3c4c(ccc3c2c1)C(=O)C=CC4=O | - | - | - | - | - | 50.1µM
O=C(Oc1ccc(=O)n(-c2ccccc2)n1)c1cccc(Cl)c1 | - | - | - | - | - | 3.5µM
CCN(CC)CCNC(=O)C1c2cc(OC)c(OC)cc2C(=O)N2CCc3ccccc3C12 (stereo not drawn) | - | - | - | - | - | 35µM
CC(C)=CCC/C(C)=C/COc1c2ccoc2cc2oc(=O)ccc12 | - | -[0.457 µM] | . | . | . | -
Cc1[nH]n(-c2ncc(-c3ccccc3)s2)c(=O)c1C(c1ccc(Br)cc1)C(C#N)C#N (stereo not drawn) | ? | - | - | - | - | 31.6µM
CCOC(=O)N1CCN(c2cc(=O)n(-c3ccc(C)cc3)c(=O)[nH]2)CC1 | - | - | - | - | - | ?
Cn1nnnc1SCCCNCc1ccccc1OCc1ccc(Cl)cc1 | - | - | . | . | . | -
NC(=O)/C(=C/c1ccco1)NC(=O)c1ccc(Br)o1 | - | - | . | . | . | 11µM
Cc1ccccc1CS(=O)(=O)c1nnc([C@H](CC(C)C)NC(=O)OC(C)(C)C)o1 | - | - | - | - | - | 4µM

High-throughput results (PubChem BioAssay)
